Source: PubChem BioAssay (National Center for Advancing Translational Sciences (NCATS))
KinaseGlo FLuc = blocks Kinase-Glo luciferase, a counter-screen artifact; Potency, µM (doses to about 38.3 µM), inactives show top-dose activity change, negative = inhibition, usual class: inhibitors; actives 0.28% (n = 200,000); Kinase-Glo luciferase, ATP luminescence, 8 min; further: on the % scale 0 is the no-effect control and ±100 the full control effect; nearly all actives have a fitted effect of over 60% in size
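Luminescence was the read-out, taken after 8-minute incubation at ambient temperature. Luciferase turned over luciferin with 10 uM ATP in imidazole pH 7.2 buffer containing KCl, MgCl2, Tween 20 and BSA.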
ELG1 genotox = inducers of genotoxicity in HEK293T ELG1-luciferase cells; actives 1.3% (n = 330,000); Potency, µM (top dose mostly 46 µM), inactives show at the highest dose activity change, positive = activation, most hits filed as activators; AID 504466; HEK293T ELG1-luciferase reporter, luminescence, 16 h; further: % of control where 0% means no effect; nearly all actives have a fitted effect of over 60% in size
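DMSO vehicle served as control against compound-treated ELG1-luciferase HEK293T cells; exposure lasted 16 hr at 37 °C and 5% CO2, followed by ONE-Glo luminescence detection after 30 min.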
SMN2 splice up = SMN2 splice variant enhancement; HEK293 SMN2-luciferase splicing reporter, luminescence, 30-36 h; Potency, µM (highest dose often 46.1 µM), for the others: top-dose activity change, positive = activation, most hits filed as activators; actives 2.8% (n = 210,000); AID 1458; further: % of control where 0% means no effect; nearly all actives have a fitted effect of over 55% in size
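HEK293 cells carry an SMN2 […]–luciferase reporter in which exon 7 inclusion puts luciferase in frame. Cells were plated 10-12 h before compound addition, then incubated 30-36 h at 37C. ONE-Glo luminescence was read; sodium butyrate at 4.5 mM final served as control.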
Rab9 prom act = activates the Rab9 promoter | Potency, µM (top dose mostly 9.22 µM), without a hit: at the highest dose activation, negative = inhibition, hits mostly activators | actives 2.8% (n = 320,000) | Huh7 Rab9 promoter-luciferase reporter, luminescence, 24 h; further: % of control where 0% means no effect; nearly all actives have a fitted effect of over 60% in size
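Huh7 reporter line, Rab9 promoter upstream of luciferase. Compound exposure 24 h at 37 °C in reduced-serum medium with 10% FBS. Read-out: luminescence.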
FLuc counter = counter-screen for miR-21 project: firefly luciferase inhibitors or activators | Potency, µM (top dose mostly 57.5 µM), for the others: top-dose activity change, negative = inhibition, actives largely listed as inhibitors | purified FLuc, Km substrates, luminescence inhibition | P08659 | actives 6.9% (n = 360,000);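 further: plate controls were vehicle for no effect and reference inhibitor for full effect; nearly all actives have a fitted effect of over 55% in size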
Target sequence (P08659 whole entry, looked up): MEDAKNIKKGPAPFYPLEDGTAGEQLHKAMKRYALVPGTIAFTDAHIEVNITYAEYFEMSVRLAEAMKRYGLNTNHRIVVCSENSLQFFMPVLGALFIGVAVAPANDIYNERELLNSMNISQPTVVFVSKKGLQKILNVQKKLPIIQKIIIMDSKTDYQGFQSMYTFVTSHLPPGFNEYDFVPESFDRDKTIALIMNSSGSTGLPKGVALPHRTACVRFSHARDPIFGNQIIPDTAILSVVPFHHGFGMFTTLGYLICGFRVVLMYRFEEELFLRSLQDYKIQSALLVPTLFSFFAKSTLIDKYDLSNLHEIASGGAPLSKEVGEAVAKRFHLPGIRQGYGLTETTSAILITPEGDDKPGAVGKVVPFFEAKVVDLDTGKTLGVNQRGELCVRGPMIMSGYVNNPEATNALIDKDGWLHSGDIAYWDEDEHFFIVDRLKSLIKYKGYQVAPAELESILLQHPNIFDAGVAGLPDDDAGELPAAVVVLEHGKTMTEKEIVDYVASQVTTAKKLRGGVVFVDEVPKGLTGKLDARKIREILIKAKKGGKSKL
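Biochemical qHTS of compounds, final roughly 60 µM downward over six points, against 10 nM purified firefly luciferase using Km concentrations of substrates (10 uM D-luciferin, 10 uM ATP) in Tris acetate pH 7.5 buffer; luminescence output.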
NPC1 promoter act = NPC1 promoter activation; Huh7 NPC1 promoter luciferase reporter, 24 h; Potency, µM (highest dose often 9.22 µM), without a hit: at the highest dose activation, actives largely listed as activators; actives 2.4% (n = 320,000); further: % of control where 0% means no effect; nearly all actives have a fitted effect of over 60% in size
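NPC1 promoter–luciferase Huh7 cells; 24 h compound; luminescence.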
Starred values were filed as active, the others as inactive; ? = inconclusive; / = no result shown; [ ] = remark or other dose. Compounds with a hit are over-represented: about 7.5% of the library has one in this group of screens. The call rests on the fitted dose curve; in most records, active means well fitted curve in the direction sought with a large enough effect; inconclusive means small, poorly fitted or top-dose-only effect, or another doubt; inactive means no such curve, though single readings can be large; an effect the other way counts as inactive or inconclusive. Potency means the concentration at half of the fitted maximal effect.

SMILES	KinaseGlo FLuc	ELG1 genotox	SMN2 splice up	Rab9 prom act	FLuc counter	NPC1 promoter act
O=C(Nc1nc2ccccc2s1)c1cccn(Cc2ccccc2)c1=O	/	/	/	/	0.76µM*	/
CN1C(=O)C(=Cc2ccccc2OCc2ccc(Cl)cc2)C(=O)N(C)C1=O	-8%	?	?	1%	9.5µM*	-3%
CN(C)CCCNc1c2c(nc3ccc(Cl)cc13)CCCC2	2%[7.66 µM]	/	-4%[9.22 µM]	/	/	/
Nc1cc(Cl)ccc1Cl	/	/	2%	/	/	/
COc1ccc(-n2nc(C(=O)NCC(=O)N3CCC4(CC3)OCCO4)c3ccccc3c2=O)cc1OC	/	10%	/	?	3µM*	20%
Cc1ccc(/C=C/C(=O)C2C(=O)c3ccccc3C2=O)cc1	-12%	?	10µM*	?	0.19µM*	?
CCNCCC1(CC)C(=O)NC(=O)NC1=O	-1%[7.66 µM]	/	-3%[9.22 µM]	/	/	/
ClCC(Cl)CCl	/	/	-1%	/	/	/
CCC1(CCSC(=N)N)C(=O)NC(=O)NC1=O	-6%[7.66 µM]	/	1%[9.22 µM]	/	/	/
C=CCN1C(=O)/C(=C/c2ccc(Br)s2)C(=O)NC1=S	/	?	/	-5%	?	-8%
CC(C)(C)n1cccc1/C=C1\C(=O)NC(=O)N(c2ccccc2)C1=O	0%	1%	-22%	-2%	24µM*	2%
Cc1ccc(OCC(=O)N/N=C\c2ccc(O)c([N+](=O)[O-])c2)c([N+](=O)[O-])c1	0%	1%	-11%	-3%	27µM*	1%
CCOc1ccc2nc(NC(=O)c3cccn(Cc4ccccc4)c3=O)sc2c1	/	/	/	/	6µM*	/
CC(C)c1ccc(C(c2c(O)c3ccccc3oc2=O)c2c(O)c3ccccc3oc2=O)cc1	-4%[7.66 µM]	/	1%[9.22 µM]	/	/	/
CCCCCOC(=O)c1ccccc1C(=O)OCCCCC	/	/	0%	/	/	/
CN(C)C(=O)Oc1ccc(Cl)c2ccccc12	-1%	2%	9%	?	8%[2.3 µM]	4.5µM*
O=C1NC(=O)N(c2ccccc2)C(=O)/C1=C/c1ccc2c(c1)Cc1ccccc1-2	9%	8%	11%	1%	21µM*	-5%
CNC(=O)COC(=O)c1ccc(-c2nc3ccccc3s2)s1	-23%	3.7µM*	16µM*	20%	1.1µM*	?
CCc1ccc(NC(=O)c2cccn(Cc3cccc([N+](=O)[O-])c3)c2=O)cc1	/	/	/	/	9.5µM*	/
Nc1c(C(=O)Nc2ccc([As](=O)(O)O)cc2)cnc2nnnn12	-2%[7.66 µM]	/	-4%[9.22 µM]	/	/	/
NC(N)=NCCN=C(N)N	-1%[7.66 µM]	/	-2%[9.22 µM]	/	/	/
O=C(NCC(c1cccnc1)N1CCOCC1)Oc1ccccc1 (stereo not drawn)	-1%	?	14µM*	?	15µM*	20%
O=C(Nc1ccon1)c1cccn(Cc2ccccc2)c1=O	/	/	/	/	-2%	/
O=P(O)(O)c1ccccc1OCCOCCOCCOCCOc1ccccc1P(=O)(O)O	-1%	-6%	24%	3.5µM*	?	4µM*
O=C1NC(=O)C(=Cc2cccc(OCCOc3ccccc3)c2)C(=O)N1	/	?	/	0.32µM*	15µM*	0.56µM*
SMILES	KinaseGlo FLuc	ELG1 genotox	SMN2 splice up	Rab9 prom act	FLuc counter	NPC1 promoter act
Cc1ccc(NC(=O)c2snnc2C)cc1Cl	0%	18%	-3%	-1%	-12%	-4%
COc1ccc(C=O)cc1OC	/	/	-1%	/	/	/
CN1C(=O)/C(=C\c2ccc(N3CCCCC3)o2)C(=O)NC1=S	-15%	5.8µM*	7.1µM*	1.6µM*	8.5µM*	2.5µM*
Cc1ccc(N)c(N)c1	/	?	3.5µM*	-1%	5.4µM*	-3%
Cc1ccc2nc(NC(=O)c3cccn(Cc4ccc(Cl)cc4)c3=O)sc2c1	/	/	/	/	0%	/
C=CC=O	/	/	-2%	/	/	/
CCCC[N+]12CCC(CC1)C(C(O)(c1ccccc1)c1ccccc1)C2 (stereo not drawn)	/	-1%	/	-9%	0%	-5%
O=c1c2ccccc2nc(-c2ccccc2)n1-c1ccccc1	/	-8%	/	-1%	7%	-3%
COc1cc(/C=C2\C(=O)NC(=O)N(c3ccccc3)C2=O)cc(OC)c1O	-8%	3%	30%	1%	21µM*	-3%
Cc1cc(/C=C2\C(=O)NC(=O)N(c3cccc(F)c3)C2=O)c(C)n1-c1ccc(C(=O)O)c(Cl)c1	/	-2%	/	0%	-18%	-1%
Cc1ccc(Cn2cccc(C(=O)Nc3ccc4c(c3)OCCO4)c2=O)cc1	/	/	/	/	8.5µM*	/
O=C1NC(=O)N(c2ccc3c(c2)OCO3)C(=O)/C1=C/c1ccsc1	5%	3%	19%	-7%	19µM*	-2%
CNC(=O)Oc1cccc(-c2cn3cc(Cl)ccc3n2)c1	10µM*	?	?	3.5µM*	2.7µM*	3.2µM*
Nc1ccc(Cl)cc1N	/	/	7.1µM*	/	/	/
O=C(Nc1ccc(Cl)c(Cl)c1)c1ccco1	/	?	/	?	21µM*	?
CCCOC(=O)[C@@H]1[C@@H](C(=O)O)[C@H]2CC[C@@H]1O2	-1%[7.66 µM]	/	-6%[9.22 µM]	/	/	/
Cc1ccc(OC(=O)c2ccc(Br)o2)cc1	-4%	0%	-11%	-1%	4.8µM*	-6%
N=C(N)SCc1ccc(Cl)c2ccccc12 (tested in a mixture with another compound)	-2%[7.66 µM]	/	1%[9.22 µM]	/	/	/
CCC(COC(=O)NC)NC(=O)Oc1cccc(C)c1 (stereo not drawn)	6%	3%	10%	7%	-2%	-3%
CCOC(=O)c1cc2c(cn1)[nH]c1ccccc12	0%	17%	?	19%	15µM*	?
O=[As](O)(O)c1ccc(Cc2ccc([As](=O)(O)O)cc2)cc1	0%[7.66 µM]	/	-35%[9.22 µM]	/	/	/
Clc1cccc(/C=N\Nc2nccs2)c1	0%	21µM*	25%	?	13µM*	?
C[n+]1c(/C=C\c2ccc(O)c3ncccc23)[se]c2ccccc21	-4%[7.66 µM]	/	-25%[9.22 µM]	/	/	/
Nc1ccccc1C(=O)OCC(=O)c1ccc2c(c1)OCCO2	11µM*	?	-22%	3.2µM*	0.076µM*	2.8µM*
